Laboratory results reported in PubChem BioAssay (Tox21).
Results filed as inconclusive are left out. Calls of active or inactive are those of the source. Unless noted, the call rests on the fitted dose curve; in most records, active means well fitted curve in the direction sought with a large enough effect in the repeat runs; inconclusive means weak or mixed curves; inactive means no such curve, though single readings can be large; an effect the other way counts as inactive or inconclusive.

Assays:
[1] = qHTS assay to identify small molecule agonists of the vitamin D receptor (VDR) signaling pathway - cell viability counter screen (AID 743224); further: series mostly up to about 63 µM; nearly all actives have a fitted effect of over 50% in size
In short: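 Here cell health was gauged by luminescent ATP detection (CellTiter-Glo, 30 min RT) in VDR-bla cells that had been incubated with test compounds for 16 h at 37C and 5% CO2.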

[2] = qHTS assay to identify small molecule antagonists of the vitamin D receptor (VDR) signaling pathway - cell viability counter screen (AID 743225); further: nearly all actives have a fitted effect of over 50% in size
In short: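 Parallel cytotoxicity test: VDR-UAS-bla HEK 293T, 3 nM (final) 1-alpha,25-dihydroxyvitamin D3 with test compound, 16 h, 37C. Endpoint is CellTiter-Glo luminescence in the same wells.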

[3] = qHTS assay to identify small molecule agonists of the NFkB signaling pathway (AID 1159509; active means well fitted curve in the direction sought with a large enough effect in the signal ratio in the repeat runs, not every such curve was filed as active; the % refers to the signal ratio; further: series mostly up to about 61 µM)
In short: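 ME-180 NFkB-bla, 2,000 cells/well, overnight plating; cpd pinned in DMSO, 5 h 37 C; B/G FRET substrate 1.5 h RT; ex 405, em 460/530 nm.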

[4] = qHTS assay to identify small molecule agonists of the NFkB signaling pathway - cell viability counter screen (AID 1159515; calls by dose curve; further: series mostly up to about 61 µM; nearly all actives have a fitted effect of over 55% in size)
In short: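 5 hr compound treatment of NFkB-bla ME-180 cells (2,000/well, seeded overnight beforehand), followed by reporter substrate for 1.5 hr. CellTiter-Glo added afterward; luminescence after 30 min RT.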

[5] = qHTS assay to identify small molecule agonists of the endoplasmic reticulum stress response signaling pathway (AID 1159516; active means well fitted activation curve with a large enough effect in the signal ratio in the repeat runs, not every such curve was filed as active; the % refers to the signal ratio)
In short: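 Reporter HeLa cells (ESRE-beta-lactamase) underwent 5 hr compound incubation at 37 C and 5% CO2 in quantitative HTS format. Detection followed 2 hr of FRET substrate loading at room temperature.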

[6] = qHTS assay to identify small molecule agonists of the endoplasmic reticulum stress response signaling pathway - cell viability counter screen (AID 1159517; calls by dose curve;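 further: HeLa cells carrying an ER stress response element beta-lactamase reporter; series mostly up to about 61 µM; nearly all actives have a fitted effect of over 50% in size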)
In short: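 HeLa cells carrying an ESRE-driven beta-lactamase reporter receive compound for 5 hr at 37 C. Cell viability is then gauged with CellTiter-Glo by luminescence, 30 min at room temperature.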

[7] = qHTS assay to identify small molecule antagonists of the retinoid-related orphan receptor gamma (ROR-gamma) signaling pathway - cell viability counter screen (AID 1159520); further: nearly all actives have a fitted effect of over 50% in size
In short: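 Cytotoxicity was read from cellular ATP (CellTiter-Glo luminescence) after 16 hr at 37 C with 1 uM doxycycline induction. The inducer was added 2 hr after compound transfer to Tet-on ROR gamma CHO cells.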

[8] = qHTS assay to identify small molecule agonists of the AP-1 signaling pathway - cell viability counter screen (AID 1159525; calls by dose curve; further: nearly all actives have a fitted effect of over 55% in size)
In short: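 Luminescent ATP readout (Cell Titer Glo, 30 min RT), normalised to DMSO and tetra n-octyl ammonium bromide controls. Cells were ME-180 AP-1-bla in 0.5% dialyzed FBS Opti-MEM, with a 5 h, 37 °C compound exposure.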

[9] = qHTS assay to identify small molecule agonists of the AP-1 signaling pathway (AID 1159526; calls by dose curve)
[10] = qHTS assay to identify small molecule agonists of the RXR signaling pathway - cell viability counter screen (AID 1159529)
In short: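 In this parallel viability measure, GeneBLAzer RXR-alpha HEK 293T cells (2% charcoal-stripped FBS) were given a 5 hr preincubation, treated with compounds 16 hr at 37 C, and read by CellTiter-Glo luminescence.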

[11] = qHTS assay to identify small molecule antagonists of the retinoid acid receptor (RAR) signaling pathway - cell viability counter screen (AID 1159551); further: nearly all actives have a fitted effect of over 35% in size
In short: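 Seed C3RL4 cells; next day add compound, then retinol to 1 uM final; incubate 6 h at 37 C; add CellTiter-Glo; read luminescence after 30 min at RT.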

[12] = qHTS assay to identify small molecule antagonists of the retinoic acid receptor (RAR) signaling pathway (AID 1159552; further: nearly all actives have a fitted effect of over 50% in size)
In short: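 C3RL4 RARE-luc cells, overnight plating; retinol 1 uM final added right after compound; 6 hr 37 C; luciferase read at 30 min RT.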

[13] = qHTS assay to identify small molecule agonists of the retinoic acid receptor (RAR) signaling pathway (AID 1159553)
In short: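 Activation of retinol signaling was monitored via a RARE luciferase reporter in C3RL4 cells. After 6 hr compound treatment at 37 C, detection reagent was added for 30 min at room temperature before luminescence reading.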

[14] = target: Retinoic acid receptor RXR-alpha (Homo sapiens) (UniProt P19793); test: qHTS assay to identify small molecule agonists of the RXR signaling pathway (AID 1159527; calls by dose curve; further: nearly all actives have a fitted effect of over 35% in size)
In short: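 16 hr incubation of compound-treated RXR-alpha-UAS-bla HEK 293T cells (2% charcoal-stripped FBS, 37 C) preceded a 2 hr room-temperature LiveBLAzer FRET substrate step and blue/green fluorescence measurement.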

[15] = qHTS assay to identify small molecule antagonists of the estrogen related receptor (ERR) signaling pathway - cell viability counter screen (AID 1224818);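 further: series mostly up to about 46 µM; viability measured after 17.5 h of compound exposure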
In short: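 In the same ERR cell assay, compound-treated wells (17.5 h, 37 C) were multiplexed with a fluorogenic viability reagent, CellTiter-Fluor, read after 30 min to flag cytotoxic substances.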

[16] = qHTS assay to identify small molecule antagonists of the estrogen related receptor (ERR) signaling pathway (AID 1224819)
In short: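 qHTS in ERR cells, 2,000/well, 1536 format. Cpd (DMSO) added after 6 h settle, 18 h 37 C. One-Glo luminescence, 30 min RT.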

[17] = qHTS assay to identify small molecule agonists of the estrogen related receptor (ERR) signaling pathway (AID 1224820)
In short: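 Cells: ERR line from NTP, 2,000/well. Pre-incubation 6 h, 37 C/5% CO2. Compound (DMSO) pin transfer, 18 h 37 C. One-Glo, 30 min RT, luminescence.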

[18] = qHTS assay to identify small molecule antagonists of the estrogen related receptor signaling pathway with the pleiotropic PPARgamma coactivator (PGC) cell viability counter screen (AID 1224822; further: series mostly up to about 46 µM)
In short: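 Compounds in DMSO, with positive and negative controls, were applied to PGC/ERR cells (2,000/well) and left 17.5 h at 37 C before CellTiter-Fluor detection.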

[19] = qHTS assay to identify small molecule agonists of the estrogen related receptor signaling pathway with the pleiotropic PPARgamma coactivator (PGC) (AID 1224823)
In short: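 Steps: plate PGC/ERR cells at 2,000 cells/well; incubate 6 h, 37 C/5% CO2; pin-transfer compounds (DMSO); incubate 18 h, 37 C; add One-Glo; 30 min RT; read luminescence.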

Measured: Potency

Sequence of Retinoic acid receptor RXR-alpha (Homo sapiens) (P19793 whole entry, looked up): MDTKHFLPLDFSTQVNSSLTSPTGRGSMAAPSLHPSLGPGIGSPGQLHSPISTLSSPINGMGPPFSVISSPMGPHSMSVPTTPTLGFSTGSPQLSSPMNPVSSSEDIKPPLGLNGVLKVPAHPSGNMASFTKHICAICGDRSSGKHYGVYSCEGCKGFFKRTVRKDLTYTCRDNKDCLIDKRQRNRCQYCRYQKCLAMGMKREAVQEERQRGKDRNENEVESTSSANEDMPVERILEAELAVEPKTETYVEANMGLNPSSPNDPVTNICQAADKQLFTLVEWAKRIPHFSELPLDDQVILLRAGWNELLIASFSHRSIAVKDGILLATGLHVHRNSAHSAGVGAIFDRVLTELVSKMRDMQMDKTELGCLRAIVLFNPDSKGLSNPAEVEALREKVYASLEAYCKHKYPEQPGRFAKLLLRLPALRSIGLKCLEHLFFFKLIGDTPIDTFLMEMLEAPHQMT

COC(=O)c1c(C(F)F)nc(C(F)(F)F)c(C2=NCCS2)c1CC(C)C
inactive: [1] | [2] | [3] | [4] | [5] | [6] | [7] | [8] | [9] | [10] | [11] | [12] | [13]

C[C@H]1CCC[C@H](O)CCCCCc2cc(O)cc(O)c2C(=O)O1
inactive: [3] | [4] | [5] | [6] | [7] | [8] | [9] | [14] | [11] | [12] | [13]

CC(=O)[C@H]1CC[C@H]2[C@@H]3CC[C@H]4C[C@H](O)CC[C@]4(C)[C@H]3C(=O)C[C@]12C
inactive: [2] | [3] | [4] | [5] | [6] | [7] | [8] | [9] | [14] | [11] | [12] | [15] | [16] | [17] | [18] | [19]

N#CC(Cl)(Cl)Cl
inactive: [1] | [2] | [3] | [4] | [5] | [6] | [7] | [8] | [9] | [14] | [10] | [11] | [12] | [13]

C#CCN1C(=O)COc2cc(F)c(N3C(=O)C4=C(CCCC4)C3=O)cc21
inactive: [1] | [3] | [4] | [5] | [6] | [7] | [8] | [9] | [14] | [11] | [12]

CC(C)(C)NCC(O)c1cc(Cl)c(N)c(Cl)c1 (stereo not given)
inactive: [1] | [2] | [3] | [4] | [5] | [6] | [7] | [8] | [9] | [14] | [11]

OC(c1ccccc1)(c1ccccc1)C1CCNCC1
inactive: [1] | [2] | [3] | [4] | [5] | [6] | [7] | [8] | [9] | [14] | [10] | [11]

Nc1ccccc1Cl
inactive: [1] | [3] | [4] | [5] | [6] | [7] | [8] | [9] | [14] | [10] | [11]

CCN(CC)CCOC(=O)C(C)(c1ccccc1)c1ccccc1
inactive: [2] | [3] | [4] | [5] | [6] | [7] | [8] | [9] | [10] | [11] | [12] | [13]

Cc1nc(N)nc(N)n1
inactive: [1] | [2] | [3] | [4] | [5] | [6] | [7] | [8] | [9] | [10] | [11] | [12] | [13]

c1coc(-c2nc3ccccc3[nH]2)c1
inactive: [1] | [3] | [4] | [5] | [6] | [7] | [8] | [9] | [14] | [10] | [11] | [12]

OC(c1ccc(F)cc1)(c1cncnc1)c1ccccc1Cl (stereo not given)
inactive: [1] | [2] | [3] | [4] | [5] | [6] | [7] | [8] | [9] | [14] | [10] | [11] | [12]

ClC(Cl)Br
inactive: [1] | [2] | [3] | [4] | [5] | [6] | [7] | [8] | [9] | [14] | [11] | [12] | [13]

O=C1OC(=O)C2C1C1(Cl)C(Cl)=C(Cl)C2(Cl)C1(Cl)Cl (stereo not given)
inactive: [1] | [2] | [3] | [4] | [5] | [6] | [7] | [8] | [9] | [14] | [10] | [11] | [12]

COC(C)(C)C
inactive: [1] | [2] | [3] | [4] | [5] | [6] | [7] | [8] | [9] | [10] | [11] | [12] | [13]

COC(=O)c1ccccc1S(=O)(=O)NC(=O)Nc1nc(C)cc(C)n1
inactive: [2] | [3] | [4] | [5] | [6] | [7] | [8] | [9] | [14] | [10] | [11] | [12]
